Assay outcomes (PubChem BioAssay)
Rows were chosen to be rich in hits. Some 0.2% of all compounds tested hit in one or more screens of this group.
Bcl-XL Bim block = human Bim-Bcl-XL interaction inhibition; Q07817; Bim peptide-Bcl-XL binding, bead flow cytometry, fluorescence; inhibition, % at 10 µM; 190,000 compounds, 0.04% hits
Target sequence (Q07817 whole entry, looked up): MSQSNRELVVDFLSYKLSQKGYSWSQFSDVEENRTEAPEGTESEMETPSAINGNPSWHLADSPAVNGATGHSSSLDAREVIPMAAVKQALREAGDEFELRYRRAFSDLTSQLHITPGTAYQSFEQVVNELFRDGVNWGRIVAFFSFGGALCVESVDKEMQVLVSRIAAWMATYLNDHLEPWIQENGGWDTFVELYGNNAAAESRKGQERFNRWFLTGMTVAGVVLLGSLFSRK
Bcl-2 Bim block = disrupts Bim peptide binding to human Bcl-2; Bead-based flow cytometry, Bim peptide-Bcl-2 binding; inhibition, % at 10 µM; 190,000 compounds, 0.06% hits; P10415; in the data active means inhibition above about 40%;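 further: 0% = no compound wells with probe peptide and 100% = reference peptide inhibitor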
Bim-Bcl-W = disrupts Bim peptide binding to human Bcl-W; Q92843; bead-based flow cytometry; 190,000 compounds, 0.02% hits; inhibition, % at 10 µM; AID 952;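 further: 0% = bound tracer without compound and 100% = peptide blocker; higher means less fluorescent Bim peptide bound to Bcl-W beads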
Target sequence (Q92843 whole entry, looked up): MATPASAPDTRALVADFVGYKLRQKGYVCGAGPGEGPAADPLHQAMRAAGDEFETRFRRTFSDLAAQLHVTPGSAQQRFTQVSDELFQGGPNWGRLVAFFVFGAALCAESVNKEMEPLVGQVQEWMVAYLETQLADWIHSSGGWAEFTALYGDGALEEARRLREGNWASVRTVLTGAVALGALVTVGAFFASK
Bim-Bfl-1 = disrupts Bim binding to human Bfl-1. Q16548. Bead-based flow cytometry, Bim-Bfl-1 binding inhibition. inhibition, % at 10 µM. 190,000 compounds, 0.12% hits. AID 1008;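 further: 0% = wells without compound plus tracer and 100% = blocker peptide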
Target sequence (Q16548 whole entry, looked up): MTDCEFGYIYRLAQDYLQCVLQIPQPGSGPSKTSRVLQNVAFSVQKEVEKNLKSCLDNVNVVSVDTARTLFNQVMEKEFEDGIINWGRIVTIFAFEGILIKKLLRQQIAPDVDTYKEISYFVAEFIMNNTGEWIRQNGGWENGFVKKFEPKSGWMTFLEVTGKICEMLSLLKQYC
Bcl-B Bim block = human Bim-Bcl-B interaction inhibition; bead-based flow cytometry, Bim peptide-Bcl-B binding; inhibition, % at 10 µM; 190,000 compounds, 0.073% hits;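 further: 0% = tracer peptide without compound and 100% = reference inhibitor peptide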
* marks the source's active call; other numbers are inactive results; · = no result given. Unless noted, no stated cut-off is given here; in the data, active means inhibition above about 40%.

SMILES | Bcl-XL Bim block | Bcl-2 Bim block | Bim-Bcl-W | Bim-Bfl-1 | Bcl-B Bim block
COc1ccc(S(=O)(=O)NCCOc2cccc3cccnc23)cc1OC | 3.0 | 76.0* | 0.0 | 44.0* | 65.0*
COc1cccc2c1C(=O)c1c(O)c3c(c(O)c1C2=O)C[C@@](O)(C(=O)CO)C[C@@H]3O[C@H]1C[C@H](N)[C@H](O)[C@H](C)O1 | 57.0* | 54.0* | 59.0* | 60.0* | 86.0*
CCN(CC)C(=O)C1CCCN(c2ncnc3c2cnn3-c2cccc(C)c2)C1 (stereo unspecified) | 1.0 | -5.0 | 6.0 | -12.0 | -1.0
CCc1ccc(OCC(=O)N/N=C(\C)c2ccc3c(c2)OCCO3)cc1 | -4.0 | -7.0 | -2.0 | -8.0 | -8.0
CCOC(=O)C1CCCN(c2ncnc3c2cnn3-c2cccc(C)c2)C1 (stereo unspecified) | 46.0* | 33.0 | 30.0 | 47.0* | 26.0
O=C(CC(=O)NC1CCCCC1)N/N=C/c1ccc(Cl)cc1 | 1.0 | 0.0 | 0.0 | -1.0 | 3.0
COc1cc2c(cc1OC)C(c1ccccc1F)OC(=O)C2 (stereo unspecified) | 72.0* | 98.0* | 89.0* | 59.0* | 97.0*
C=CCn1c(C)c(C(C)=O)c(N2CCOCC2)nc1=S | 38.0 | 29.0 | 29.0 | 48.0* | 29.0
CCOc1cc(S(=O)(=O)Nc2ccccn2)ccc1F | 28.0 | 89.0* | 22.0 | · | ·
Nc1nc2c(s1)CCc1c-2cnn1-c1ccccc1 | 12.0 | 18.0 | 30.0 | 41.0* | 11.0
CN(C)[C@@H]1C(=O)C(C(=O)NCN2CCCC2)=C(O)[C@@]2(O)C(=O)C3=C(O)c4c(O)cccc4[C@@](C)(O)C3CC12 (stereo partly specified) | 10.0 | 37.0 | 21.0 | 19.0 | 43.0*
Cc1nn(-c2ccc(F)cc2)c(Cl)c1/C=C(\CC(=O)O)c1nc2ccccc2s1 | 0.0 | -1.0 | -1.0 | -1.0 | 0.0
c1ccc(CNc2nc(N3CCOCC3)nc(N3CCOCC3)n2)cc1 | -1.0 | -7.0 | 0.0 | -2.0 | -3.0
COC(=O)c1[nH]c2ccccc2c1NC(=O)c1ccccc1[N+](=O)[O-] | 2.0 | -6.0 | 6.0 | -2.0 | 44.0*
COc1ccccc1Cn1nnc2c(=O)[nH]c(C3CCN(C(=O)c4ccc(C)cc4)CC3)nc21 | -3.0 | -1.0 | -2.0 | -1.0 | 50.0*
CCN(CC)S(=O)(=O)c1ccc(Cl)c(C(=O)Nc2cc(C)nn2-c2ccccc2)c1 | -5.0 | -11.0 | -1.0 | -18.0 | -2.0
Oc1ccc(Cl)cc1C=Nc1ccc2c3c(cccc13)CC2 | 0.0 | 6.0 | 2.0 | 5.0 | -5.0
O=C1CN(C(=S)NC(=O)c2ccc(-c3ccccc3)cc2)CCN1 | -1.0 | 3.0 | 0.0 | 8.0 | -40.0
Cc1ccc(NC(=O)c2ccc3c(c2)OCCO3)cc1S(=O)(=O)Nc1cccc(Cl)c1 | 4.0 | 0.0 | 6.0 | 4.0 | 4.0
O=C(/C=C/NNC(=O)c1ccccc1)c1ccc(Br)cc1 | -6.0 | -7.0 | 0.0 | -14.0 | -7.0
COc1ccc2oc(-c3ccccc3)c(C(=O)N3CCOCC3)c2c1 | 14.0 | 80.0* | 8.0 | 60.0* | 81.0*
Cc1c(N=C2C=C(Br)C(=O)C(Br)=C2)c(=O)n(-c2ccccc2)n1C | 3.0 | 7.0 | 16.0 | 18.0 | -15.0
COc1ccc(C(=O)Nc2ccc(C(=O)OCC(=O)c3cccc4ccccc34)cc2)cc1 | 15.0 | · | 24.0 | 20.0 | 83.0*
c1ccc(Nc2cccc(Nc3ccccc3)n2)cc1 | 15.0 | 30.0 | 47.0* | 68.0* | 13.0
Cc1c(NC(=O)COC(=O)C2(c3ccc(F)cc3)CCCC2)c(=O)n(-c2ccccc2)n1C | -2.0 | -9.0 | -3.0 | -6.0 | -7.0
SMILES | Bcl-XL Bim block | Bcl-2 Bim block | Bim-Bcl-W | Bim-Bfl-1 | Bcl-B Bim block
Cc1ccc(C)c(NC(=S)NC23CN4CN(CN(C4)C2)C3)c1 | -4.0 | -1.0 | -2.0 | -5.0 | -2.0
Clc1nc(NCc2cccnc2)nc(N2CCOCC2)n1 | 49.0* | 23.0 | 47.0* | 22.0 | 73.0*
C/C(=N\NC(=O)COc1ccc(C(C)(C)C)cc1)c1ccc2c(c1)OCCO2 | 31.0 | 85.0* | 48.0* | 32.0 | 88.0*
CCOc1ccc2oc(-c3ccccc3)c(C(=O)N3CCN(C)CC3)c2c1 | -3.0 | -2.0 | -3.0 | -2.0 | -2.0
COc1ccccc1Cn1nnc2c(=O)[nH]c(C3CCN(C(=O)c4ccc(F)cc4)CC3)nc21 | 2.0 | -1.0 | 5.0 | -1.0 | 57.0*
COc1ccc(NC(=O)/C(Cl)=C(/Cl)S(=O)Cc2ccc(Cl)cc2)cn1 (stereo unspecified) | 0.0 | 7.0 | 3.0 | 40.0* | -11.0
CCC(OC(=O)c1cccs1)C(=O)NCc1ccc(C)cc1 (stereo unspecified) | -2.0 | 0.0 | 2.0 | 0.0 | 0.0
COc1ccc(C2=Nn3c(nnc3-c3ccco3)SC2)cc1OC | 44.0* | 14.0 | 29.0 | 8.0 | 26.0
CC(=O)NC1=NN(C(C)=O)C(c2ccc(F)cc2)S1 (stereo unspecified) | -8.0 | -1.0 | -1.0 | -1.0 | 1.0
O=C(NC1CCCC1)C(c1ccccc1F)N(C(=O)Cc1cccs1)c1ccc2c(c1)OCCO2 (stereo unspecified) | -8.0 | -5.0 | -5.0 | -10.0 | -9.0
Cc1c(N=C2C=CC(=O)c3ccccc32)c(=O)n(-c2ccccc2)n1C | 2.0 | 16.0 | 10.0 | 53.0* | -12.0
CCOc1cc(S(=O)(=O)Nc2ccc(Cl)cn2)ccc1F | -10.0 | -5.0 | 0.0 | -12.0 | -6.0
O=C(COC(=O)CCCN=C1NS(=O)(=O)c2ccccc21)NC(=O)NC1CCCC1 | 105.0* | 97.0* | 72.0* | 36.0 | 105.0*
O=C(O)/C=C/C(=O)NNC(=O)c1ccc(Br)cc1 | 41.0* | 19.0 | 27.0 | 35.0 | 24.0
CC(=O)NS(=O)(=O)c1ccc(NC(=S)NC(=O)COc2ccccc2C)cc1 | -6.0 | -4.0 | -4.0 | -7.0 | -7.0
CCN(CC)CCN(C(=O)c1ccc(N2C(=O)CCC2=O)cc1)c1nc2cc3c(cc2s1)OCCO3 | 1.0 | 43.0* | 4.0 | 32.0 | 36.0
C=C(C)c1cccc(C(C)(C)NC(=O)N2CCC(C(N)=O)CC2)c1 | -3.0 | -3.0 | -1.0 | -9.0 | -7.0
CN(C)c1ccc(/C=C2/SC(=O)N(CCN=C3NS(=O)(=O)c4ccccc43)C2=O)cc1 | 50.0* | 91.0* | 71.0* | 48.0* | 92.0*
COc1ccc(C(=O)Nc2c(C)csc2C(=O)O)cc1 | 1.0 | -3.0 | 0.0 | -3.0 | 0.0
CCC(=O)Nc1ccccc1C(=O)OCC(=O)c1cccc2ccccc12 | 1.0 | 1.0 | 0.0 | 0.0 | -1.0
COc1ccc2cc(CN(CCc3ccccc3)Cc3nnnn3CC3CCCO3)c(=O)[nH]c2c1 (stereo unspecified) | 42.0* | 31.0 | 25.0 | 44.0* | 21.0
COC(=O)/C(=C/c1ccc(F)cc1)NC(C)=O | 0.0 | 28.0 | -4.0 | 1.0 | 48.0*
COc1cc2c(cc1OC)C(C(=O)N1CCCCC1)C(c1ccccc1F)N(C)C2=O (stereo unspecified) | -21.0 | 0.0 | 0.0 | -2.0 | -1.0
Cc1ccc(C)c(NC(=O)COC(=O)CCCN=C2NS(=O)(=O)c3ccccc32)c1 | 0.0 | 3.0 | 0.0 | -1.0 | 1.0
COc1ccc(C(=O)NC(=S)N2CCNC(=O)C2)cc1Br | 4.0 | 79.0* | 3.0 | 71.0* | 70.0*
